IL-1B inflam inh: inflammasome signaling inhibition, IL-1 beta readout; THP-1 LPS/ATP IL-1B secretion, AlphaLISA, 16 h; hits give low values; activity change, % at 57.5 µM; 4.7% of 360,000 active; AID 743279; in the data active = activity change below about -50%; inconclusive = mostly about -30% to -49%
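THP-1 cells pretreated 1 hr with compounds (up to 57.5 uM final), then stimulated with LPS (250 ng/mL final) plus ATP (1.25 mM final); secreted IL-1B measured by AlphaLISA after 16 hr, decreased signal indicating inhibition.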
DT40 TDP1 no CPT: qHTS for Inhibitors of human tyrosyl-DNA phosphodiesterase 1 (TDP1): qHTS in cells in absence of CPT; DT40 Tdp1-/- hTDP1 cells, no CPT, ATP luminescence, 48 h; Potency, µM (doses to about 46.2 µM), without a hit: at the highest dose activity change, negative = growth inhibition, usual class: inhibitors; 15% of 420,000 active; AID 686978, 2013; also: potency is read from the fitted curve at half-maximal effect; nearly all actives have a fitted effect of over 55% in size
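A cellular qHTS used chicken DT40 cells lacking endogenous Tdp1 but carrying stably transfected human TDP1. Compounds were applied without camptothecin, and cell growth kinetics were judged by ATP-dependent luminescence after ≥48 hr.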
ELG1 DNA repair: inhibitors of ELG1-dependent DNA repair in HEK293T cells; Potency, µM (titrated, usually from 46.1 µM), without a hit: at the top dose activity change, negative = inhibition, most hits filed as inhibitors; AID 504467; 2.3% of 330,000 active; HEK293T ELG1-luciferase reporter, luminescence, 16 h; DNA damage induced by 5-fluorouridine; also: potency is read from the fitted curve at half-maximal effect; nearly all actives have a fitted effect of over 55% in size
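Step one: seed 2,000 cells per well. Step two: pin-transfer compound or DMSO alongside 5-fluorouridine. Step three: incubate 16 hr, 37 °C, 5% CO2. Step four: add ONE-Glo, wait 30 min, read luminescence.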
HT1080-NT tox: kills 2HG-producing HT-1080-NT fibrosarcoma cells. Potency, µM (titrated, usually from 46.1 µM), without a hit: at the highest dose activity, negative = less viability, hits mostly cytotoxic. 1.6% of 360,000 active. HT-1080-NT fibrosarcoma viability, CellTiter-Glo ATP luminescence, 48 h. AID 686970;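 also: NT is the 2HG producing partner of a matched IDH1 knockdown line; potency is read from the fitted curve at half-maximal effect; 0% = DMSO-treated cells and -100% = media-only wells without cells; nearly all actives have a fitted effect of over 55% in size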
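HT-1080-NT fibrosarcoma cells (2HG-overproducing), 750 cells/well in RPMI with 5% FBS, dosed after 2 h and incubated 48 h at 37C. CellTiter-Glo luminescence normalized to DMSO and no-cell wells; concentration-response curves fitted and classed.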
TDP1 cell CPT: DT40-hTDP1 cell growth loss with CPT; AID 686979; chicken DT40 Tdp1-/-;hTDP1 cells + 20 nM CPT, ATP luminescence, 48 h; Potency, µM (top dose mostly 46.2 µM), for inactives: top-dose activity change, negative = growth inhibition, most hits filed as inhibitors; 12% of 420,000 active; also: potency is read from the fitted curve at half-maximal effect; nearly all actives have a fitted effect of over 55% in size
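Chicken DT40 Tdp1-/- cells complemented with human TDP1, 400 cells/well, exposed to compounds plus 20 nM camptothecin for at least 48 h at 37 C; viability read as ATP content by CellTiter-Glo luminescence.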
HT1080 IDH1KD tx: toxicity to HT-1080 IDH1 knockdown cells (counter line) | HT-1080 IDH1 knockdown viability, ATP luminescence, 48 h | Potency, µM (series often up to 46.1 µM), without a hit: at the top dose activity, negative = toxicity, most hits filed as cytotoxic | 2% of 360,000 active | AID 686971;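 also: potency is read from the fitted curve at half-maximal effect; 0% = DMSO wells and -100% = cell-free medium wells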
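In this qHTS, HT-1080 cells depleted of IDH1 are exposed for 48 h at 37 °C to compound titrations. Toxicity is scored from CellTiter-Glo luminescence, with DMSO as full viability and medium alone as none.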
Starred values were filed as active, the others as inactive; ? = inconclusive; . = no result shown; [ ] = dose if it differs, or a comment. Compounds with a hit are over-represented: about 19% of the library has one in this group of screens. Unless noted, calls follow the shape of the dose curve; as a rule, active = well fitted curve in the direction sought with a large enough effect; inconclusive = small, poorly fitted or top-dose-only effect, or another doubt; inactive = no such curve, though single readings can be large; an effect the other way counts as inactive or inconclusive. Unless noted, % is scaled to controls: 0 for no effect and ±100 for the full control effect.

SMILES | IL-1B inflam inh | DT40 TDP1 no CPT | ELG1 DNA repair | HT1080-NT tox | TDP1 cell CPT | HT1080 IDH1KD tx
CCCOc1ccc(/C=C2/C(=O)ON=C2C)cc1Cl | 0.0 | ? | 14.2% | 14.8% | 18.4µM* | 7.4%
O=C(COc1ccc(Br)cc1)N1CCN(c2ccccc2)CC1 | -7.5 | ? | ? | 0.9% | ? | -0.4%
COc1ccc(S(=O)(=O)N2CCCCCC2)cc1C(=O)N(C)Cc1ccc(C(C)(C)C)cc1 | -72.5* | ? | ? | ? | ? | ?
CC(C)C(NC(=O)c1ccc(F)cc1)C(=O)N1CCOCC1 (stereo not given) | 6.4 | 9.3% | 11.6% | 5.4% | 1.6% | 3.5%
Oc1cccc(O)c1O | . | ? | . | . | 5.96µM* | .
CCCC(=O)NC(=S)Nc1cccc(NC(=O)c2ccccc2)c1 | ? | -2.9% | ? | 2.0% | 8.8% | -6.7%
COC(=O)c1cc2c(s1)-c1ccccc1OC2 | 35.3 | -23.8% | ? | 0.4% | 1.1% | 12.9%
COc1cc(C#Cc2c(-c3cncn3C)n(C)c3ccc(Br)cc23)cc(OC)c1 | 0.0 | 18.4µM* | 9.2µM* | ? | ? | ?
CCN(c1ccccc1)S(=O)(=O)c1cccc(C(=O)NCC(c2ccco2)N2CCCC2)c1 (stereo not given) | -19.1 | ? | -8.3% | -2.8% | ? | -1.2%
COc1ccccc1-n1ncc2c(=O)[nH]c(SCC(=O)Nc3ccc(Cl)cc3)nc21 | . | -20.3% | . | . | 9.5% | .
CCOc1ccccc1NC(=O)CCc1c(C)nc2cc(-c3ccccc3)nn2c1C | . | 11.6µM* | . | . | 18.4µM* | .
Cc1ccc([C@H]2C[C@H](O)[C@@H](n3cc(-c4ccc(F)cc4)nn3)CN2C(=O)c2cccs2)cc1 | -11.3 | 18.4µM* | . | ? | ? | -23.0%
O=C(c1c[nH]c(C(=O)C(Cl)(Cl)Cl)c1)c1ccc(F)cc1Cl | -62.8* | 13µM* | -14.5% | -12.6% | ? | 25.9µM*
COc1ccc(-c2oc3ncn4nc(-c5ccccc5O)nc4c3c2-c2ccc(OC)cc2)cc1 | . | -12.4% | . | . | -1.9% | .
Cc1cc(Br)cc2c1N(Cc1ccccc1OC(C)C)C(=O)C2=O | . | 4.11µM* | . | . | 20.6µM* | .
CCN1CCc2c(sc(N)c2C#N)C1 | 14.1 | 23.1µM* | -3.5% | 7.0% | ? | 9.0%
CCCCCC(=O)Nc1nc(C)c(-c2csc(Nc3ccccc3OCC)n2)s1 | 3.1 | ? | -5.5% | ? | ? | -0.3%
O=C(CNS(=O)(=O)c1cccs1)N1CCN(c2cccc(C(F)(F)F)c2)CC1 | . | 20.6µM* | . | . | 16.4µM* | .
Cc1cc(N2C(=O)C(=O)/C(=C(/O)c3ccccc3)C2c2cccs2)no1 (stereo not given) | 27.0 | 3.1% | 0.5% | -4.0% | 0.0% | -21.9%
CCc1ccc(NC(=O)C2CCN(S(=O)(=O)c3c(C)noc3/C=C/c3cccs3)CC2)cc1 | . | 18.4µM* | . | . | ? | .
COc1ccc2c(c1)CCc1c(C(=O)N3CC4(C)CC3CC(C)(C)C4)noc1-2 (stereo not given) | -21.7 | ? | ? | ? | 16.4µM* | ?
N#Cc1cccc(NC(=O)N2CC[C@@]3(CCCN(C(=O)c4cccc(F)c4)C3)C2)c1 | . | 20.6µM* | . | . | -24.7% | .
CC(C)C1C(=O)N(Cc2cn(CC3CCCCC3)nn2)CCS(=O)(=O)N1Cc1ccc(-c2ccc(F)cc2)cc1 (stereo not given) | -22.8 | 9.2µM* | . | ? | -20.3% | ?
Cc1cccn2c(=O)c(C=O)c(N3CCC4(CC3)OCCO4)nc12 | . | -29.8% | 0.8% | 20.1% | 0.4% | 9.2%
COc1ccc(CNC(=O)c2ccc3c(c2)N(Cc2ccccc2C)C(=O)c2ccccc2S3=O)cc1 (stereo not given) | . | ? | . | . | -17.8% | .
SMILES | IL-1B inflam inh | DT40 TDP1 no CPT | ELG1 DNA repair | HT1080-NT tox | TDP1 cell CPT | HT1080 IDH1KD tx
CCC(C)NC(=O)C1(NC(=O)Nc2ccccc2)CCCCC1 (stereo not given) | -0.6 | 18.4µM* | -12.2% | 0.9% | 16.4µM* | 0.0%
COc1cccc(NC(=O)CN(CCc2ccccc2)S(=O)(=O)c2ccc(Cl)cc2)c1 | . | -0.7% | . | . | -3.9% | .
COc1cccc(-c2cccc3c2NC(=O)C3(C)Cc2ccccc2F)c1 (stereo not given) | 83.6 | -28.3% | . | -6.8% | -29.7% | -18.1%
C=C(CN(C)C)C(=O)c1ccc(C)cc1C | -106.7* | 0.581µM* | . | ? | 0.517µM* | 5.8µM*
Cc1cc(C)n(C(=O)c2ccc([N+](=O)[O-])cc2Cl)n1 | -14.8 | 2.3% | -5.3% | 5.5% | 3.0% | 3.1%
O=C(Nc1cc(Cl)cc(Cl)c1)c1cnn2c1NC(=C1CC1)C=C2C(F)F | . | -19.1% | . | . | -25.4% | .
COc1ccc(NC(=O)Cn2nnc(-c3ccccc3)c2COc2ccc3ccccc3c2)cn1 | -10.2 | 23.1µM* | . | ? | 20.6µM* | ?
CCOC(=O)N1CCN(C(=O)COc2cccc3c2CCN(Cc2ccc(F)cc2)C3=O)CC1 | -24.2 | ? | 20.6µM* | -6.7% | ? | -14.4%
CCC(CCC(C)C1CCC2C3CCC4CC(O)CC[C@@]4(C)C3CC[C@@]12C)C(C)C (stereo not given in full) | . | -4.6% | . | . | -3.1% | .
Cc1ccc(-c2nnc(CCC(=O)N(C)Cc3nccs3)o2)s1 | -7.7 | 20.6µM* | 6.0% | 11.4% | 3.6% | 0.3%
C/C(=C(\CCOC(=O)c1ccccc1)SS/C(CCOC(=O)c1ccccc1)=C(/C)N(C=O)Cc1cnc(C)nc1N)N(C=O)Cc1cnc(C)nc1N | . | ? | . | . | 26.6µM* | .
Cc1noc(C)c1CSc1nc2ccccc2[nH]1 | -1.7 | -3.6% | 12.7% | 17.4% | -7.3% | 3.2%
COc1cc(Nc2nc(SCC#N)nc3ccccc23)cc(OC)c1OC | -5.5 | -7.3% | -3.4% | 7.1% | 4.4% | -2.6%
FC(F)(F)c1ccccc1-c1cncnc1-n1ccnc1 | . | 12.7% | . | . | 2.6% | .
CCn1c(CSc2nc3ccccc3s2)nc2ccccc21 | -12.2 | 16.4µM* | -11.1% | 6.4% | ? | -0.1%
CCCCOC(=O)NC1CCc2cc(OC)c(OC)c(OC)c2-c2ccc(SC)c(=O)cc21 (stereo not given) | 31.0 | 0.0146µM* | . | 0.0082µM* | 0.0164µM* | 0.0092µM*
CC(C)Cc1nn2c(=O)cc(COC(=O)c3ccccc3NC(=O)c3cccs3)nc2s1 | . | ? | . | . | -15.8% | .

High-throughput results as filed in PubChem BioAssay.
